Measured values from the supplement of paper PMC7156485.
± gives the standard deviation of the averaged measurements.

Experiments:
Conditions in all cases: concentration: 10 µM; 24 h
[1] = tested on: HCC1569; experiment: cell number relative to DMSO (% of DMSO); higher = more cells (less growth inhibition / toxicity)
Outline: (§1)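 Cells were seeded at 800 per well in 384-well plates with RPMI containing 10% FBS; both HCC1569 and TDF lines were used. Compounds were added at 10 µM for 24 h at 37 °C, in triplicate, before fixation in 3.7% formaldehyde and staining with a rabbit anti-H1.0 antibody, an AlexaFluor 647 secondary and DAPI. H1.0 nuclear intensity or cell number is reported as percent of the plate control using the median of replicates, and HCC1569 values were smoothed for positional effects.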

[2] = tested on: TDF; experiment: as above
Outline: as §1

[3] = tested on: TDF; experiment: H1.0 immunofluorescence intensity relative to DMSO (% of DMSO); higher = stronger H1.0 induction, active = 120 or more
Outline: as §1

[4] = tested on: HCC1569; experiment: H1.0 immunofluorescence intensity relative to DMSO (% of DMSO); higher = stronger H1.0 induction, active = 140 or more
Outline: as §1
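For H1.0 immunofluorescence intensity relative to DMSO in this document: TDF is a line of transformed human dermal fibroblasts of mesenchymal origin.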
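For cell number relative to DMSO in this document: TDF denotes transformed human dermal fibroblasts of mesenchymal origin.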

SMILES | cell number [1] | cell number [2] | H1.0 immunofluorescence intensity [3] | H1.0 immunofluorescence intensity [4]
COc1cc2c(cc1OC)[C@H]1CC(=O)[C@H](CC(C)C)CN1CC2 | 106 | 102 | 88 (inactive) | 96.4 (inactive)
CCC1(O)C(=O)OCc2c1cc1n(c2=O)Cc2cc3ccccc3nc2-1 [(S)-(+)-Camptothecin] | 54.2 | 26.9 | 126 (active) | 114 (inactive)
CC1OC(C[N+](C)(C)C)CC1O.[Cl-] (racemic) | 102 | 101 | 96.4 (inactive) | 92 (inactive)
CCCCC(C)C(OC(=O)CC(CC(=O)O)C(=O)O)C(CC(C)CCCCCCC(O)CC(O)C(C)N)OC(=O)CC(CC(=O)O)C(=O)O (stereo not given) [Fumonisin B2] | 100 | 102 | 97.3 (inactive) | 89.7 (inactive)
CC12C(=O)OC(=O)C1(C)C1CCC2O1 (stereo not given) [Cantharidin] | 20.6 ± 2.2 | 10.9 ± 0.21 | 210 (active) | 187 (active)
COC1C=C2CCN(C)C2C2c3cc4c(cc3C(=O)OC12)OCO4.O=[N+]([O-])O (stereo not given) [Ungerine nitrate] | 100 | 107 | 96.5 (inactive) | 88.8 (inactive)
Cc1ccc(S(=O)(=O)NC(CCCCN)C(=O)CCl)cc1.Cl [Na-p-Tosyl-L-lysine chloromethyl ketone hydrochloride] | 98.8 | 104 | 95.7 (inactive) | 101 (inactive)
CC1=CC(=O)c2c(O)cccc2C1=O [Plumbagin] | 39 | 46.8 | 109 (inactive) | 326 (active)
CC1OC1P(=O)([O-])[O-].[Na+].[Na+] (stereo not given) [Phosphomycin disodium] | 100 | 91.3 | 101 (inactive) | 101 (inactive)
CN1CCc2cccc(Cl)c2CC1.Cl | 103 | 98.7 | 96.2 (inactive) | 86.7 (inactive)
CCCCCC=CCC=CCC=CCC=CCCCC(=O)NCC(=O)O [N-arachidonylglycine] | 101 | 99.4 | 98.2 (inactive) | 99.6 (inactive)
CCCC[N+]1(C)C2CC(OC(=O)C(CO)c3ccccc3)CC1C1OC12 (stereo not given) [Scopolamine N-butyl] | 103 | 111 | 91.4 (inactive) | 100 (inactive)
COC(=O)N1CCN(C(=O)Cc2ccc(Cl)c(Cl)c2)C(CN2CCCC2)C1.O=C(O)C=CC(=O)O (stereo not given) | 100 | 102 | 97.7 (inactive) | 95.7 (inactive)
CC(=O)[C@H]1CC[C@H]2[C@@H]3CC[C@H]4C[C@](C)(O)CC[C@]4(C)[C@H]3CC[C@]12C [(3alpha,5alpha)-3-hydroxy-3-methylpregnan-20-one] | 105 | 93 | 101 (inactive) | 111 (inactive)
C[N+](C)(C)CCCCCCCCCC[N+](C)(C)C [Decamethonium] | 105 | 118 | 91 (inactive) | 102 (inactive)
CN1C2CCC1CC(OC(c1ccccc1)c1ccccc1N)C2 (stereo not given) [Aminobenztropine] | 103 | 97.9 | 94.1 (inactive) | 90.2 (inactive)
BrC1C(Br)C(Br)C(Br)C(Br)C1Br (stereo not given) | 101 | 106 | 97 (inactive) | 111 (inactive)
Cl.c1ccc2c(N3CCNCC3)cccc2c1 [1-(1-Naphthyl)piperazine hydrochloride] | 99.6 | 94.3 | 105 (inactive) | 106 (inactive)
CC(=O)C1CCC2C3CCC4CC(O)CCC4(C)C3C(=O)CC12C (stereo not drawn) [5alpha-Pregnan-3alpha-ol-11,20-dione] | 107 | 108 | 94.1 (inactive) | 98.7 (inactive)
CNc1ccc2oc(CC3OC4(CCC3C)OC(C(C)C(=O)c3ccc[nH]3)C(C)CC4C)nc2c1C(=O)O (stereo not given) | 70.4 | 49.7 | 151 (active) | 124 (inactive)
CC1CCC2(O)C3(C)CC4(O)OC2(C1O)C1(O)C3(O)C(OC(=O)c2ccc[nH]2)C(O)(C(C)C)C41C (stereo not given) [Ryanodine] | 106 | 101 | 93 (inactive) | 88 (inactive)
c1ccc2c(c1)[nH]c1cnccc12 [Norharmane] | 100 | 106 | 97.6 (inactive) | 92 (inactive)
Br.NCc1cc(=O)[nH]o1 [Muscimol hydrobromide] | 103 | 119 | 89.5 (inactive) | 91 (inactive)
CN1CC(CNC(=O)OCc2ccccc2)CC2c3cccc4c3c(cn4C)CC21 (stereo not given) [Metergoline] | 97.2 | 105 | 118 (inactive) | 120 (inactive)
C=CC1CN2CCC1CC2C(O)c1ccnc2ccccc12 (single isomer, unassigned; (+)) [(+)-Cinchonine] | 101 | 106 | 98.9 (inactive) | 91.1 (inactive)
